Test results reported in PubChem BioAssay (Tox21).
Several values for one entry are separate records, joined by “and”; a condition that tells them apart may be missing. Identical values can stand only once. Inconclusive results are not listed. Where a call stands in place of a potency, no number is given. Some compounds were tested as several samples or in several runs, with calls that do not always agree. Activity calls are given as the source filed them. Calls follow the shape of the full dose curve.

Experiment: Nuclear factor erythroid 2-related factor 2/antioxidant responsive element (Nrf2/ARE) small molecule agonists: luciferase reporter gene qHTS assay in human keratinocytes (AID 1919969); also: nearly all actives have a fitted effect of over 35% in size
Details: KeratinoSens HaCaT ARE-luciferase, luminescence, 24 h; series mostly up to 92.4 µM
Potency is read from the fitted curve at half-maximal effect.

Row | SMILES | Potency
1 | CCCC[n+]1cccc(C)c1 | inactive
2 | CN(C)c1ccccc1 | inactive
3 | NC1(c2ccccc2)CCCCC1 | inactive
4 | CC(Cl)C(=O)O (stereo not drawn) | inactive
5 | COc1ccc(O)c(C(C)(C)C)c1 | 68.7 µM (active)
6 | CCC[CH2][Sn]([Cl])([CH2]CCC)[CH2]CCC | 244 nM (active) and 486 nM (active)
7 | c1nc[nH]n1 | inactive
8 | COc1cc(-c2ccc(N)c(OC)c2)ccc1N | inactive
9 | CC(C)Nc1ccc(Nc2ccccc2)cc1 | 9.65 µM (active) and 24.3 µM (active)
10 | Cc1ccccc1N | inactive
11 | C=CCSSCC=C | inactive
12 | O=C1c2ccccc2C(=O)N1SC(Cl)(Cl)Cl | 15.1 µM (active) and 7.7 µM (active)
13 | C=CC(=O)OCCO | inactive
14 | COc1cc(OC)nc(NC(=O)NS(=O)(=O)c2ncccc2C(=O)N(C)C)n1 | inactive
15 | C=COCCCl | inactive
16 | O=C(NCc1cccnc1)Nc1ccc([N+](=O)[O-])cc1 | inactive
17 | N#CCCCl | inactive

Row | SMILES | Potency
18 | CCC(C)(C)c1ccc(O)c(C(C)(C)CC)c1 | 7.7 µM (active)
19 | Nc1c(Br)cc([N+](=O)[O-])cc1[N+](=O)[O-] | inactive
20 | CC(C)c1ccc(O)cc1 | inactive
21 | COc1ccc2c(c1OC)C(=O)O[C@@H]2[C@H]1c2cc3c(cc2CCN1C)OCO3 | inactive
22 | Clc1cccc(C(Cl)(Cl)Cl)n1 | inactive
23 | CCCCOC(=O)COC(=O)c1ccccc1C(=O)OCCCC | inactive
24 | Cc1ccccc1[N+](=O)[O-] | inactive
25 | CC(C)Oc1cc(-n2nc(C(C)(C)C)oc2=O)c(Cl)cc1Cl | inactive
26 | O=[N+]([O-])c1cccc2ccccc12 | inactive
27 | CCCN(CCC)N=O | inactive
28 | CCC(CC)Nc1c([N+](=O)[O-])cc(C)c(C)c1[N+](=O)[O-] | 17.5 µM (active) and 48.5 µM (active)
29 | CC(C)(O)C#N | inactive
30 | CNC(=O)O/N=C/C(C)(C)S(C)=O (stereo not drawn) | inactive
31 | Cc1cccc(N)c1C | inactive
32 | CCCC[N+]1(C)CCCC1 | inactive and 54.8 µM (active)
33 | COc1ccccc1OC | inactive
